Test results: PubChem BioAssay AID1159580 (chemical genetic matrix, 2015)
Where “and” joins values, the source holds several entries; their conditions need not be identical. Equal entries are not always repeated. Out of some 5,500 compounds screened, about 2,000 (36%) were called active. Not shown: some 18% with an inconclusive outcome. Rule as the data show it: active = normalized growth mostly below about 0.91 (no sharp cut-off); inconclusive = no clear call, values can overlap the other calls; inactive = mostly above about 0.92. This is one part of the list.

Experiment: chemical genetic growth profiling, strain panel (AID 1159580);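 also: tested at 20 µM; growth read once vehicle control cultures reached saturation at 30 °C; 1 = growth at the plate median or of vehicle wells; lower values mean less growth of the strain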
Conditions: S. cerevisiae deletion strains, growth OD
[1] = locus YMR263W, strain SAP30, hits give low values
[2] = locus YMR307W, strain GAS1, hits give low values
[3] = locus YPL241C, strain CIN2, hits give low values

Measured: normalized growth

C[C@]12CC[C@@H]3c4ccc(O)cc4CC[C@H]3[C@@H]1CCC2=O
inactive: locus YAL040C, strain CLN3, hits give low values 0.996 | locus YCL061C, strain MRC1 (second series), hits give low values 1.01 | locus YDR150W, strain NUM1, hits give low values 1 | locus YDR363W, strain ESC2, hits give low values 1 | locus YER002W, strain NOP16, hits give low values 0.995 | [1] 1 | [2] 1 | locus YNL175C, strain NOP13, hits give low values 0.985 | locus YNL197C, strain WHI3, hits give low values 1 | locus YNL224C, strain SQS1, hits give low values 1 | locus YNL322C, strain KRE1, hits give low values 0.987 | locus YOR083W, strain WHI5 (second series), hits give low values 0.905 | [3] 1

C[C@]12CCC3c4ccc(OC(=O)c5ccccc5)cc4CCC3C1CCC2=O (stereo partly drawn)
inactive: locus YAL013W, strain DEP1, hits give low values 0.986 | locus YAL021C, strain ccr4, hits give low values 1 | locus YAL026C, strain drs2, hits give low values 0.989 | locus YAL030W, strain snc1, hits give low values 0.99 | locus YBL061C, strain skt5, hits give low values 0.987 | locus YBR009C, strain hhf1, hits give low values 0.972 | locus YBR021W, strain FUR4, hits give low values 0.981 | locus YBR023C, strain chs3, hits give low values 0.984 | locus YBR171W, strain sec66, hits give low values 0.977 | locus YBR229C, strain ROT2, hits give low values 1 | locus YBR231C, strain swc5, hits give low values 0.987 | locus YBR279W, strain paf1, hits give low values 0.988 | locus YCL011C, strain gbp2, hits give low values 0.987 | locus YCL016C, strain dcc1, hits give low values 0.985 | locus YCL029C, strain bik1, hits give low values 0.996 | locus YCL061C, strain MRC1, hits give low values 0.988 | locus YCL069W, strain vba3, hits give low values 0.986 | locus YCR088W, strain abp1, hits give low values 0.984 | locus YDL005C, strain med2, hits give low values 0.987 | locus YDL035C, strain GPR1, hits give low values 0.986 | locus YDL040C, strain nat1, hits give low values 0.993 | locus YDL074C, strain BRE1, hits give low values 0.974 | locus YDL101C, strain DUN1, hits give low values 1 | locus YDL185W, strain tfp1, hits give low values 0.951 | locus YDL192W, strain arf1, hits give low values 1.02 | locus YDR001C, strain nth1, hits give low values 0.986 | locus YDR069C, strain doa4, hits give low values 0.98 | locus YDR101C, strain arx1, hits give low values 0.969 | locus YDR137W, strain rgp1, hits give low values 1 | locus YDR159W, strain sac3, hits give low values 0.968 | locus YDR162C, strain NBP2, hits give low values 1.01 | locus YDR195W, strain ref2 0.934 | locus YDR297W, strain sur2, hits give low values 0.985 | locus YDR318W, strain mcm21, hits give low values 1.02 | locus YDR334W, strain swr1, hits give low values 0.986 | locus YDR335W, strain msn5, hits give low values 0.982 | locus YDR388W, hits give low values 0.992 | locus YDR392W, strain spt3, hits give low values 0.864 | locus YDR502C, strain sam2, hits give low values 1 | locus YEL003W, strain gim4, hits give low values 0.977 | locus YEL037C, strain rad23, hits give low values 0.98 | locus YEL061C, strain CIN8 (second series), hits give low values 0.981 | locus YEL061C, strain CIN8, hits give low values 1 | locus YER015W, strain faa2, hits give low values 0.991 | locus YER016W, strain bim1, hits give low values 0.969 | locus YER110C, hits give low values 0.982 | locus YER111C, strain swi4, hits give low values 0.974 | locus YER155C, strain BEM2 (second series), hits give low values 0.974 | locus YER155C, strain BEM2, hits give low values 0.996 | locus YER167W, strain BCK2, hits give low values 1.01 | locus YFR010W, strain ubp6, hits give low values 0.993 | locus YGL078C, strain dbp3, hits give low values 1.01 | locus YGL086W, strain mad1, hits give low values 0.972 | locus YGL167C, strain pmr1, hits give low values 0.965 | locus YGL173C, strain kem1, hits give low values 0.988 | locus YGL227W, strain vid30, hits give low values 0.986 | locus YGL240W, strain doc1, hits give low values 0.99 | locus YGL248W, strain PDE1, hits give low values 1.02 | locus YGL253W, strain hxk2, hits give low values 0.976 | locus YGR135W, strain pre9, hits give low values 1.03 | locus YGR252W, strain gcn5, hits give low values 1.2 | locus YHR013C, strain ard1, hits give low values 0.939 | locus YHR027C, strain rpn1, hits give low values 0.996 | locus YHR030C, strain SLT2, hits give low values 0.991 and 1.06 | locus YHR079C, strain IRE1 (second series), hits give low values 0.997 | locus YHR079C, strain IRE1, hits give low values 1.07 | locus YHR094C, strain hxt1, hits give low values 0.999 | locus YHR129C, strain ARP1, hits give low values 0.997 | locus YHR142W, strain chs7, hits give low values 0.996 | locus YHR200W, strain rpn10, hits give low values 0.994 | locus YIL066C, strain RNR3, hits give low values 1 | locus YIL073C, strain SPO22, hits give low values 0.933 | locus YIL125W, strain kgd1, hits give low values 1 | locus YIR030C, strain dcg1, hits give low values 1.01 | locus YJL092W, strain hpr5, hits give low values 0.98 | locus YJL095W, strain BCK1 (second series), hits give low values 0.992 | locus YJL095W, strain BCK1, hits give low values 1.05 and 1.07 | locus YJL115W, strain asf1, hits give low values 0.995 | locus YJL129C, strain trk1, hits give low values 0.979 | locus YJL134W, strain LCB3, hits give low values 0.987 | locus YJL154C, strain vps35, hits give low values 0.986 | locus YJL164C, strain tpk1, hits give low values 0.977 | locus YJL166W, strain qcr8, hits give low values 0.983 | locus YJL168C, strain set2, hits give low values 0.996 | locus YJL187C, strain SWE1 (second series), hits give low values 1.01 | locus YJL187C, strain SWE1, hits give low values 0.996 | locus YJR043C, strain POL32, hits give low values 1.01 | locus YJR066W, strain TOR1, hits give low values 1.01 | locus YJR075W, strain HOC1, hits give low values 0.998 | locus YKL009W, strain mrt4, hits give low values 0.977 | locus YKL068W, hits give low values 0.975 | locus YKL085W, strain MDH1 (second series), hits give low values 1.01 | locus YKL085W, strain MDH1, hits give low values 1.01 | locus YKL160W, strain elf1, hits give low values 1.01 | locus YKR001C, strain vps1, hits give low values 0.993 | locus YKR026C, strain gcn3, hits give low values 0.978 | locus YKR091W, strain srl3, hits give low values 0.986 | locus YLL001W, strain dnm1, hits give low values 0.998 | locus YLL026W, hits give low values 0.984 | locus YLL041C, strain sdh2, hits give low values 0.989 | locus YLR027C, strain aat2, hits give low values 0.998 | locus YLR039C, strain RIC1, hits give low values 1.01 | locus YLR058C, strain SHM2, hits give low values 1.01 | locus YLR102C, strain apc9, hits give low values 0.993 | locus YLR113W, strain HOG1, hits give low values 1 | locus YLR221C, strain rsa3, hits give low values 1.01 | locus YLR258W, strain gsy2, hits give low values 0.971 | locus YLR262C, strain YPT6 (second series), hits give low values 0.94 | locus YLR262C, strain YPT6, hits give low values 0.959 | locus YLR268W, strain sec22, hits give low values 0.972 | locus YLR320W, strain mms22, hits give low values 0.98 | locus YLR330W, strain CHS5, hits give low values 0.984 | locus YLR342W, strain FKS1 (second series), hits give low values 1.01 | locus YLR342W, strain FKS1, hits give low values 0.979 | locus YLR357W, strain rsc2, hits give low values 0.947 | locus YLR370C, strain arc18, hits give low values 0.99 | locus YLR371W, strain rom2, hits give low values 1 | locus YLR384C, strain iki3, hits give low values 0.985 | locus YLR418C, strain cdc73, hits give low values 1.07 | locus YML016C, strain PPZ1, hits give low values 0.998 | locus YML032C, strain rad52, hits give low values 1.03 | locus YML120C, strain ndi1, hits give low values 0.986 | locus YML124C, strain tub3, hits give low values 1.01 | locus YMR058W, strain fet3, hits give low values 0.985 | locus YMR078C, strain ctf18, hits give low values 1.01 | locus YMR125W, strain sto1, hits give low values 0.978 | locus YMR129W, hits give low values 0.969 | locus YMR205C, strain PFK2, hits give low values 0.949 | locus YMR223W, strain ubp8, hits give low values 1.04 | locus YMR231W, strain pep5, hits give low values 0.979 | [1] 0.997 | [2] 1.22 | locus YNL067W, strain RPL9B, hits give low values 1.02 | locus YNL071W, strain lat1, hits give low values 0.993 | locus YNL128W, strain TEP1, hits give low values 0.971 | locus YNL153C, strain GIM3, hits give low values 1.02 | locus YNL183C, strain NPR1, hits give low values 1.01 | locus YNL209W, strain ssb2, hits give low values 0.989 | locus YNL233W, strain BNI4, hits give low values 1.01 | locus YNL248C, strain rpa49, hits give low values 1.01 | locus YNL250W, strain rad50, hits give low values 0.96 | locus YNL271C, strain bni1, hits give low values 1.02 | locus YNL298W, strain CLA4, hits give low values 1.01 | locus YNL307C, strain MCK1, hits give low values 0.996 | locus YNL322C, strain KRE1 (second series), hits give low values 0.994 | locus YNR049C, strain mso1, hits give low values 0.98 | locus YNR052C, strain pop2, hits give low values 1.02 | locus YOL012C, strain htz1 1.22 | locus YOL147C, strain pex11, hits give low values 0.998 | locus YOR001W, strain rrp6, hits give low values 1.01 | locus YOR061W, strain CKA2, hits give low values 1.01 | locus YOR069W, strain VPS5, hits give low values 0.993 | locus YOR070C, strain gyp1, hits give low values 0.984 | locus YOR080W, strain dia2, hits give low values 0.983 | locus YOR083W, strain WHI5, hits give low values 1.03 | locus YOR106W, strain vam3, hits give low values 1.04 | locus YOR136W, strain idh2, hits give low values 0.992 | locus YOR144C, strain elg1, hits give low values 0.998 | locus YOR184W, strain ser1, hits give low values 0.975 | locus YOR231W, strain MKK1, hits give low values 1.08 | locus YOR265W, strain rbl2, hits give low values 0.989 | locus YOR270C, strain vph1, hits give low values 0.99 | locus YOR290C, strain snf2, hits give low values 0.912 | locus YOR316C, strain cot1, hits give low values 0.993 | locus YPL051W, strain arl3, hits give low values 1.02 | locus YPL078C, strain atp4, hits give low values 0.998 | locus YPL106C, strain sse1, hits give low values 0.972 | locus YPL240C, strain hsp82, hits give low values 0.997 | [3] 0.999 | locus YPL256C, strain CLN2, hits give low values 1.12 | locus YPR119W, strain clb2, hits give low values 1.01 | locus YPR141C, strain kar3, hits give low values 1.01 | locus YPR163C, strain tif3, hits give low values 1 | locus YPR167C, strain met16, hits give low values 1.01 | strain wtn01, hits give low values 0.983
